The list is not random: actives were taken first. Their share in the collection is about 8.3%.
HCMV antiviral = inhibitors of human cytomegalovirus; HFF cells, HCMV-luciferase reporter, 72 h; active compounds read low; activity change, negative = inhibition, % at 57.5 µM; AID 1259415; 410,000 tested, 4.5% active; in the data active = activity change below about -60%; inconclusive = no clear call, values can overlap the other calls; inactive = above about -39%
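Two-dose cell screen: HFF monolayers treated with compounds and infected with luciferase-expressing HCMV at 1 PFU/cell, 72 h at 37C, then lysed for luciferase measurement.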
FBPA Giardia inh = inhibitors of Giardia lamblia fructose-1,6-bisphosphate aldolase | A8B2U2 | purified Giardia FBPA | Potency, µM (titrated, usually from 59.6 µM), without a hit: top-dose activity, negative = inhibition, usual class: inhibitors | 290,000 tested, 0.71% active | AID 2451; also: potency is read from the fitted curve at half-maximal effect; nearly all actives have a fitted effect of over 55% in size
Target sequence (A8B2U2 whole entry, looked up): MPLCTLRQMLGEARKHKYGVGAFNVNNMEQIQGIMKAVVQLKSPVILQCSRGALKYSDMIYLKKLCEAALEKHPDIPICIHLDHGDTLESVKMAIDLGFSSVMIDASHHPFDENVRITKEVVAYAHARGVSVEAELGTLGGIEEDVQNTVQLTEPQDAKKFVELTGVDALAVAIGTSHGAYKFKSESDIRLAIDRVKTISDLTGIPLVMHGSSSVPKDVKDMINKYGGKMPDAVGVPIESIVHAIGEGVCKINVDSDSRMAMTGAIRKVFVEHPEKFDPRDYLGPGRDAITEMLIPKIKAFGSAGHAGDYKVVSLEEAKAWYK
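40 nM FBPA preincubated 10 min at RT with compound (up to 57.5 uM final), then substrate plus GAPDH/TPI/NAD/arsenate coupling and diaphorase/resazurin added. Fluorescence read after 20 min at RT, 525/598 nm.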
FMDV inh = blocks foot and mouth disease virus. FMDV antiviral cell-based qHTS. Potency, µM (highest dose often 57.9 µM), for inactives: at the top dose activity change, negative = inhibition, actives largely listed as inhibitors. 410,000 tested, 1.2% active. AID 1159524; calls by dose curve; tested in HEK293T cells; also: read-out not given here; potency is read from the fitted curve at half-maximal effect; nearly all actives have a fitted effect of over 45% in size
Marburg entry inh = inhibitors of Marburg virus binding or cell entry | Marburg virus pseudotyped entry inhibition, cell reporter | Potency, µM (highest dose often 37.8 µM), inactives show at the highest dose activity change, negative = inhibition, hits mostly inhibitors | 300,000 tested, 1.8% active | AID 540276; calls by dose curve; tested in HEK293 cells; also: potency is read from the fitted curve at half-maximal effect
LASV entry inh = Lassa virus entry inhibition | Potency, µM (top dose mostly 37.9 µM), without a hit: at the highest dose activity change, negative = inhibition, hits mostly inhibitors | 300,000 tested, 1.2% active | Lassa virus pseudotype entry inhibition, cell reporter; calls by dose curve; tested in HEK293 cells; also: potency is read from the fitted curve at half-maximal effect; nearly all actives have a fitted effect of over 50% in size
HCV inh = blocks hepatitis C virus; Potency, µM (doses to about 41.8 µM), inactives show at the highest dose activity change, negative = inhibition, actives largely listed as inhibitors; AID 651820; Huh7.5.1 HCVcc-Cre infection, luciferase reporter, 44 h; 340,000 tested, 3.4% active; also: potency is read from the fitted curve at half-maximal effect
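Cells (1,000/well) were plated 4 h before compound, then infected with HCVcc-Cre virus (~0.5 moi). After 44 h further culture, infection was read as luciferase luminescence following a 15 min substrate incubation at room temperature.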
* = called active by the depositor; ? = inconclusive; / = no result shown; + = active, no number; ! = a repeat was not active; [ ] = remark or other dose. Unless noted, calls follow the shape of the dose curve; as a rule, active = well fitted curve in the direction sought with a large enough effect; inconclusive = small, poorly fitted or top-dose-only effect, or another doubt; inactive = no such curve, though single readings can be large; an effect the other way counts as inactive or inconclusive. % is scaled to controls: 0 for no effect and ±100 for the full control effect.

SMILES | HCMV antiviral | FBPA Giardia inh | FMDV inh | Marburg entry inh | LASV entry inh | HCV inh
O=C(NCCO)c1ccc2nc(-c3ccco3)c(-c3ccco3)nc2c1 | 7 | ? | -10% | 1% | 8% | 1%
CCC(=O)N1CCCc2cc(S(=O)(=O)N3CCC(C(=O)Nc4ccc(C#N)cc4)CC3)ccc21 | 0 | / | ? | / | -4%[46.1 µM] | /
CC(C)(C)OC(=O)N[C@H]1C=C[C@@H](CC(=O)OCC(F)(F)F)C1 | 28 | / | / | / | / | /
CCCn1c(SCCN2CCOCC2)nc2c1c(=O)n(C)c(=O)n2C | -38 | 2% | 2% | / | / | 16%
Cc1cccc(N2CCN(C(=O)C3CC(=O)N(c4ccc5c(c4)OCCO5)C3)CC2C)c1 (centres undefined) | -23 | / | ? | / | / | 11µM*
Cc1c(Cl)cccc1NC(=S)N1CCCN(Cc2ccc(F)cc2)C1 | 0 | -4% | -11% | 4µM* | 21%[46.1 µM] | -20%
CN1CC(=O)NC1=N | / | / | 3% | / | / | /
CCC1CC=CC2C1C(=O)N(Cc1ccccc1)C2c1ccc2ccccc2c1 (centres undefined) | / | -4% | / | / | / | /
O=C1NC(=S)NC(=O)C1=Cc1cccc2cc3ccccc3cc12 | -94* | ? | 10µM* | / | / | 10µM*
Cc1ccc(CNC(=O)c2cc3c(=O)n(Cc4ccco4)ccc3nc2C)cc1 | ? | / | -12% | / | ? | /
Cc1ccc(C)c(N2CCN(C(=O)CCCOc3cc(=O)n(C)c4ccccc34)CC2)c1 | 56 | 1% | 25µM* | ? | ? | 10µM*
CCOC(=O)N[C@@]1(C(F)(F)F)C(=O)NC(C)=C1C#N | / | / | / | 1% | / | /
COC(=O)c1c(OCc2cccnc2)cc(=O)n2c1CCN(C(=O)c1ccc(OC)c(F)c1)CC2 | / | / | -5% | / | / | /
Cn1c2c(c(=O)n(C)c1=O)C(c1ccccc1OC(F)F)C1=C(CCCC1=O)N2 (centres undefined) | -1 | -1% | 15% | -3% | 15% | 2.8µM*
CC(=O)OC1C(O)C2=C3C4(C)C1C(C)(C)C(=O)CC4C3(O)C(OC(C)=O)C1(CC1C)C2=O (centres undefined) | -26 | / | 22µM* | / | / | /
COc1ccc(CCNC(=O)Cn2c(=O)n(-c3ccc(OC)c(OC)c3)c(=O)c3ccccc32)cc1OC | 1 | / | -10% | 5%[46.1 µM] | -4%[46.1 µM] | /
CC(C)(C)C1CCC(OCC(O)CN2CCN(c3ccccn3)CC2)CC1 (centres undefined) | -69* | -16% | ? | ? | ? | -22%
CC(=O)/C(=N\Nc1ccccc1Cl)Sc1nnc(-c2ccccc2)n1-c1ccccc1 | -61* | -21% | -18% | -25% | -15% | ?
Cc1c(C(=O)NCCCc2ccncc2)cnn1-c1ncc2c(n1)-c1ccccc1CC2 | / | / | -10% | / | / | /
Cn1cc(S(=O)(=O)N2CCCCC2)cc1C(=O)Nc1cccc(C#N)c1 | -14 | / | -15% | / | 18%[46.1 µM] | /
COC(=O)c1ccc2c(c1)C(C)(C)C(/C=C/c1ccccc1O)=[N+]2C | -104* | ? | 7.9µM* | ? | ? | 7.9µM*
CCc1cccc2nc3c(c([Si](C)(C)C)c12)Cn1c-3cccc1=O | / | -18% | / | / | / | /
Fc1ccc(-[n+]2nc(Nc3ccccc3)sc2-c2c3ccccc3cc3ccccc23)cc1 | -98* | 22µM* | 40µM* | / | / | -8%[8.37 µM]
O=C(NCc1ccc(Cl)cc1)C(=O)c1cn(CC(=O)N2CCOCC2)c2ccccc12 | -87* | / | -10% | / | / | -11%
N=c1ccn(Cc2cccc(Cl)c2)cc1 | -71* | 14% | ? | ? | ? | 2.5µM*
SMILES | HCMV antiviral | FBPA Giardia inh | FMDV inh | Marburg entry inh | LASV entry inh | HCV inh
COc1ccc2c(c1)OC[C@H]1[C@H]2N2C(=O)c3cc(OC)c(OC)cc3NC(=O)[C@@]2(C)[C@H]1c1ccccc1 | -15 | / | 0% | / | / | 7.1µM*
Cc1ccc(C(=O)N2CCN(Cc3cc(=O)n4nc(-c5ccccc5)sc4n3)CC2)cc1 | -14 | / | -9% | / | 9%[46.1 µM] | /
Cc1ccc(C(=O)c2ccccc2C(=O)OCC(=O)Nc2ccc(SC(F)F)cc2)cc1 | -34 | -10% | -7% | ? | 11µM* | ?
COc1cc(-c2cnc3ccccc3c2)cc2c1OCCN(C(=O)Cn1nccc1C)C2 | / | / | -10% | / | / | /
CCn1c(-c2ccccc2Cl)nn(CC(=O)Nc2cc(Cl)ccc2Cl)c1=S | ? | -5% | ? | ? | ? | 13µM*
O=S1(=O)CCC(N(N=Cc2ccco2)c2ccccc2)C1 (centres undefined) | -25 | / | / | / | / | /
CCNc1ncc2nc(CCc3ccccc3)c(=O)n(C)c2n1 | / | -5% | 26% | / | / | /
COc1cc2onc(C3CCN(C(=O)C(C)(C)C)CC3)c2cc1OC | -11 | / | / | / | / | /
O=C(Nc1ccncc1)c1ccc2c(c1)C(=O)N(C1CCCCC1)C2=O | -30 | 0% | 14µM* | ? | -26% | ?
Cc1ccc2cc(CN(Cc3ccccc3)Cc3nnnn3C3CCCC3)c(=O)[nH]c2c1 | -37 | 1% | / | ? | -16% | ?
CCOCCCN(C)C1CCN(C(=O)c2oc3ccccc3c2NC(=O)c2cccc([N+](=O)[O-])c2)CC1 | 0 | / | 26% | ? | ? | 14µM*
COc1ccc(O[C@H]2C=C[C@@H](c3ccccc3)O[C@H]2COC(=O)CC/C(C)=N\OC[C@@H](C)[C@H](OCc2ccccc2)C(C)C)cc1 | / | 0%[12.9 µM] | / | ? | / | /
O=C(COC(=O)C1(c2ccc(Cl)cc2)CCCC1)NCc1ccco1 | -25 | -7% | ? | -6%[14.2 µM] | -14% | 6%
C=CCn1c(C)cc(C(=O)CSc2nc3ccccc3[nH]2)c1C | -92* | -4% | -85% | ? | 4.6µM* | 6.3µM*
O=C(CSc1n[nH]c(-c2ccc(F)cc2)n1)NCc1ccccc1Cl | -15 | / | ? | / | ? | /
Cc1ccccc1CN1[C@@H](Cc2ccccc2)COCCS1(=O)=O | -9 | / | 0% | / | / | -1%
Cc1ccc(C)c(S(=O)(=O)c2nnn3c2nc(NC(C)C)c2sccc23)c1 | -70* | / | ? | / | -23%[46.1 µM] | /
Cc1ccc(C)c(CSc2cn(CC(=O)N3CCCC3)c3ccccc23)c1 | 25 | / | 10% | / | ? | /
O=C(CS(=O)(=O)c1cccc2nsnc12)N1CCN(c2cccc(C(F)(F)F)c2)CC1 | -4 | / | -9% | / | 4%[46.1 µM] | /
CC1CCCCN1S(=O)(=O)c1ccc(C(=O)Nc2nnc(-c3ccccc3Cl)o2)cc1 (centres undefined) | ? | ? | ? | 13µM* | ? | ?
CC1Cc2ccccc2N1c1ncnc(N)c1[N+](=O)[O-] (centres undefined) | -101* | -7% | ? | 13% | 10% | 7%
COc1ccc2c(c1)CCc1c(C(=O)Nc3c(C)nn(Cc4ccccc4)c3C)noc1-2 | -67*! | -7% | 28µM* | 12%[46.1 µM] | 6%[46.1 µM] | 8.9µM*
c1ccc(-c2cc3ccccc3nc2N2CCCC2)cc1 | -61* | 12% | -22% | -1% | 3% | ?
CCOC(=O)CN1C(=O)c2cccnc2Oc2ccccc21 | -25 | / | -25% | 9%[46.1 µM] | 20%[46.1 µM] | /
O=C(COc1ccccc1[N+](=O)[O-])Nc1cccc(S(=O)(=O)N2CCCC2)c1 | ? | / | -8% | ? | ? | ?
